Pin1 inhibitor = qHTS Assay to Find Inhibitors of Pin1 | Peptidyl-prolyl cis-trans isomerase NIMA-interacting 1 (Homo sapiens), Q13526 | Potency, µM (top dose mostly 115 µM), for the others: top-dose activity, negative = inhibition, hits mostly inhibitors | 390,000 tested, 0.009% active | Pin1 FP peptide displacement, HiFluor488, 10 min | AID 504891, 2011; active = well fitted inhibition curve with a large enough effect in the polarisation, with a control signal flat, not every such curve was filed as active; inconclusive = small, poorly fitted or top-dose-only effect, or effect the other way, or a change in a side signal; inactive = no such curve, though single readings can be large or run the other way; the % refers to the polarisation
Target sequence (Q13526 whole entry, looked up): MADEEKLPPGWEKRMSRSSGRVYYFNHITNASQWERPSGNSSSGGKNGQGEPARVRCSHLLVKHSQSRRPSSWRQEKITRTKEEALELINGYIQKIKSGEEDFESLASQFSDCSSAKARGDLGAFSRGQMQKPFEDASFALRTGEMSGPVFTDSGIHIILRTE
mIDH1 inhibitor = qHTS for Inhibitors of mutant isocitrate dehydrogenase 1 (IDH1): qHTS | 390,000 tested, 0.093% active | Isocitrate dehydrogenase [NADP] cytoplasmic (Homo sapiens), O75874 | Potency, µM (top dose mostly 76.6 µM), without a hit: top-dose activity change, negative = inhibition, actives largely listed as inhibitors | IDH1-R132H enzyme, NADPH consumption, diaphorase/resazurin fluorescence; note: nearly all actives have a fitted effect of over 65% in size
Target sequence (O75874 whole entry R132H, stated change not applied): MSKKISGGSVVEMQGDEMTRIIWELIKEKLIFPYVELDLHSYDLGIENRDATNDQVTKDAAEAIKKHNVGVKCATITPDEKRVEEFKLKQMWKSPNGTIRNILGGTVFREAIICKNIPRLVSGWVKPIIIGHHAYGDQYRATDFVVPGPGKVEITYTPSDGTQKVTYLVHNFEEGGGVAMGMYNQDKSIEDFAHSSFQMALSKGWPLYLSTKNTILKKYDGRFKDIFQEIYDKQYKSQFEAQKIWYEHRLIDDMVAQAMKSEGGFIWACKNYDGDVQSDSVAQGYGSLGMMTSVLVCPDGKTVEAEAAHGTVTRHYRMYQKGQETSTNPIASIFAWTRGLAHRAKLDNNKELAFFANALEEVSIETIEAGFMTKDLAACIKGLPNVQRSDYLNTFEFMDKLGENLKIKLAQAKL
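IDH1-R132H (0.5 ug/mL) preincubated 30 min with compound, then NADPH (0.016 mM) and alpha-KG (2 mM) added; 80 min at RT, pH 7.5. Remaining NADPH coupled via diaphorase/resazurin to fluorescence (540/590 nm); concentration-response curves normalized to no-enzyme control.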
Tb PGK inh = qHTS Assay to Find Inhibitors of Phosphoglycerate Kinase; Phosphoglycerate kinase, glycosomal (Trypanosoma brucei brucei), P07378; PGK/GAPDH coupled, Kinase-Glo luminescence, 60 min; Potency, µM (highest dose often 57.5 µM), for the others: at the highest dose activity change, negative = inhibition, actives largely listed as inhibitors; 380,000 tested, 0.043% active; AID 602233, 2012; note: nearly all actives have a fitted effect of over 60% in size
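Luminescent ATP detection (Kinase-Glo Plus) follows a 60-minute room-temperature incubation, with wells lacking PGK as controls. Buffer: 100 mM TEA (pH 7.6), 5 mM MgCl2, 0.01% Tween-20. Coupling enzyme GAPDH (100 nM final) supplies unstable 1,3-BPG in-well.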
GLS inh = qHTS for Inhibitors of Glutaminase (GLS); Glutaminase kidney isoform, mitochondrial (Homo sapiens), O94925; GLS enzymatic activity, qHTS titration; Potency, µM (top dose mostly 45.5 µM), for the others: at the top dose activity change, negative = inhibition, hits mostly inhibitors; 410,000 tested, 0.21% active; AID 624170, 2012
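hKGA in 45 mM KH2PO4 (pH 8.2), 0.02% Tween-20 with compound, then 1mM L-Glutamine (stock as added) plus glutamate oxidase/HRP/Amplex red coupling mix. Fluorescence read initially and after 30 min at RT; signal change reflects glutamate formation.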
An asterisk follows results filed as active; i = inactive; ? = inconclusive; . = not tested or not shown; [ ] = another dose, or the depositor's remark. Sampled rows, rich in hits. Any-hit rate of the full collection: about 0.33%. Unless noted, calls come from the whole dose curve; as a rule, active = well fitted curve in the direction sought with a large enough effect; inconclusive = small, poorly fitted or top-dose-only effect, or another doubt; inactive = no such curve, though single readings can be large; an effect the other way counts as inactive or inconclusive. % is set by controls: 0 for no effect and ±100 for the full control effect; potency is the fitted concentration of half-maximal effect.

SMILES | Pin1 inhibitor | mIDH1 inhibitor | Tb PGK inh | GLS inh
Nc1nc2ccc(O)cc2s1 | -4% | -3% | i | 13µM*
Oc1ccccc1C=NN1CCCCCC1 | 0% | 4% | -3% | ?
Cc1ccsc1/C=N/Nc1nc(=O)[nH]nc1C | -4% | 3% | 28µM* | 1%
O=S1(=O)N=C(Oc2cccc(C(F)(F)F)c2)c2ccccc21 | -1% | . | . | .
Cc1nc(Nc2nc3ccccc3o2)nc2c1CCCC2 | 0% | . | . | .
COc1ccc(NC(=S)N=Nc2c(O)[nH]c3ccccc23)cc1 | 1% | -3% | -8% | 5%
Cc1cc(C(=O)NNC(=O)/C=C/c2ccco2)c(C)o1 | ? | 0% | ? | 10µM*
O=[S+]([O-])(c1ccc2c(c1)OCCO2)N1CCN([S+](=O)([O-])c2cc(Cl)ccc2F)CC1 | 9% | . | . | .
C=C(C)C(=O)Nc1cccc(C2=NOC3(C2)C[C@@H](C(N)=O)N(C(=O)CCCCC)C3)c1 (stereo not given in full) | . | 2% | ? | 10µM*
CN1[C@@H]2CCC[C@@H]1CC(NC(=O)c1nn(C)c3ccccc13)C2 (stereo not given in full) | . | . | . | 23%
COc1cc(F)c(S(=O)(=O)N2CCN(S(=O)(=O)c3cccs3)CC2)c(F)c1 | 1% | . | . | .
O=C(N/N=C/c1ccc(O)c(O)c1)c1cccc(S(=O)(=O)N2CCCCC2)c1 | -7% | 2% | -10% | 7.1µM*
COc1ccc(C(=O)O/N=C(\N)c2ccccn2)cc1 | -2% | 5% | 11µM* | 1%
Cc1ccc(CNC(=O)c2ccc3c(c2)NC(=O)C(CS(=O)(=O)Cc2cccc(F)c2)N3)cc1 (stereo not given) | ? | -5% | 1% | -3%
S=c1[nH]c(-c2ccccc2)cn1/N=C/c1ccncc1 | ? | 16% | -7% | 10µM*
CCc1ccc(NCc2cc3cc4c(cc3n(CC(=O)Nc3ccccc3C)c2=O)OCCO4)cc1 | -16% | -12% | 3% | 11µM*
CC(C)C[C@@H](CNCC(=O)[C@H](Cc1c[nH]c2ccccc12)NC(=O)c1[nH]cnc1C(=O)N[C@H](CN)CC(C)C)NC(=O)c1nc[nH]c1C(=O)N[C@@H](CC(=O)O)C(=O)O | ? | -5% | 1% | 8.9µM*
Cc1ccccc1NS(=O)(=O)c1cccc(C(=O)Nc2cccc(C(=O)O)c2)c1 | -10% | 0% | 0% | 1%
CCN1C(=O)/C(=C/C=C2\N(CC)c3cc(S(=O)(=O)N(C)C)ccc3N2c2ccccc2)SC1=S | ? | 52µM* | -15% | -16%
O=C(COC(=O)c1cc(NS(=O)(=O)c2cccs2)ccc1O)Nc1ccc(F)c(F)c1F | -1% | 18% | -5% | 13µM*
CCC(Sc1nc(C)cc(C)n1)C(=O)NC1=NN=C(c2ccc(C)cc2)CS1 (stereo not given) | -1% | 46µM* | -2% | -2%
COc1ccccc1Nc1ccc2c(O)cc(S(=O)(=O)O)cc2c1 | 21µM* | 13% | 22µM* | 2.2µM*
CC1(C)S[C@@H]2[C@H](NC(=O)[C@H](N)c3ccccc3)C(=O)N2[C@H]1C(=O)O | . | 9% | -10% | 10µM*
O=C(CCS(=O)(=O)c1ccc(Br)cc1)NCc1ccco1 | -3% | 5% | 13µM* | ?
COc1ccccc1C(=O)O/N=C(\N)c1ccccn1 | 1% | 0% | -13% | 0%
SMILES | Pin1 inhibitor | mIDH1 inhibitor | Tb PGK inh | GLS inh
NCCCCNc1ncnc2ccc(-c3ccc4c(c3)OCO4)cc12 | 2% | . | . | .
O=C(NCc1nc2ccccc2[nH]1)c1ccc(S(=O)(=O)N2CCOCC2)cc1 | 1% | -6% | 22µM* | 7%
N#Cc1nc(Nc2cc(F)cc(F)c2)c2ncn(C3CCCC3)c2n1 | 21% | . | . | .
O=S1(=O)N=C(Oc2ccc3ccccc3c2)c2ccccc21 | 2% | . | . | .
Cc1ccc(NS(=O)(=O)c2ccc3c(c2)CC(=O)N3C)cc1C | -1% | . | . | .
CC/C=C\C/C=C\C/C=C\CCCCCCCC(=O)O | ? | 11% | -3% | 22µM*
Cc1[nH]c(=O)[nH]c(=S)c1C(=O)Nc1ccc(Cl)c(Cl)c1 | -6% | 4% | -7% | 1.8µM*
CC1(C)S[C@H]2C(NC(=O)[C@@H](N)c3ccc(O)cc3)C(=O)N2[C@@H]1C(=O)O (stereo not given in full) | . | . | . | 14µM*
COc1ccc(NC2=C(NC(C)=O)C(=O)c3ccccc3C2=O)cc1 | -9% | 11% | -13% | -7%
COc1cccc(C2c3c(ncn(-c4ccccc4C)c3=N)Oc3ccc4ccccc4c32)c1 (stereo not given) | 15% | . | . | .
CCC(=O)Nc1ccc(C2C(=O)c3ccccc3C2=O)cc1 | -4% | 1% | -5% | 46%
Cc1ccccc1-c1cn(-c2ccccc2)c(=S)[nH]1 | -4% | 1% | 0% | 11µM*
CN(C)C(=O)c1ccc(Nc2nnc(-c3ccc(O)cc3)c3ccccc23)cc1 | 3% | -6% | i | 11µM*
COc1ccc(/C=N/N(Cc2ccccc2)c2ccccc2)cc1O | -3% | 5% | -8% | 16µM*
COc1ccc(OC)c(-c2c3cc(O)c(=O)cc-3oc3cc(O)c(O)cc23)c1 | ? | 40µM* | ? | -2%
O=C1CCc2cc(S(=O)(=O)Nc3cccc4ccccc34)ccc2N1 | 1% | . | . | .
O=S(=O)(O)c1cc(O)c2cc(Nc3ccccc3)ccc2c1 | ? | 6% | ? | ?
COc1ccc(C2Nc3ccccc3C(=O)N2Cc2cccc(C(F)(F)F)c2)cc1COc1ccc(NC(C)=O)cc1 (stereo not given) | 0% | . | . | .
COc1ccc(CCN2C(=O)c3[nH]nc(-c4ccccc4O)c3C2c2ccc(O)c(OC)c2)cc1 (stereo not given) | 4% | -7% | -2% | 5%
CCn1cnc2c(Nc3ccc(Cc4cccnc4)cc3)nc(C#N)nc21 | 1% | . | . | .
CCCCCCC(O)C/C=C/CCCCCCCC(=O)O (stereo not given) | . | . | . | 8%
Nc1c(N)c2ccccc2oc1=O | -14% | 7% | -3% | 10%
c1ccc(-c2nnnn2-c2ccccc2)cc1 | -6% | -8% | -5% | -5%
O=C1CCCC2=C1C(c1ccc(O)c(O)c1)Nc1ccc3ccccc3c12 (stereo not given) | ? | 5% | 2% | ?

High-throughput results: PubChem, National Center for Advancing Translational Sciences (NCATS)
